# Bioassay records from PubChem.
# Vaccinia pol inh: blocks vaccinia virus processive DNA synthesis; in vitro processive DNA synthesis, absorbance read-out; hits give low values; normalized absorbance, % (concentration not given with the values); 46,000 compounds, 0.94% hits; in the data active = normalized absorbance mostly below about 85%, no sharp cut-off; inactive = mostly above about 86%
# * = called active by the depositor. Shown is part of a subset that was picked to be rich in hits.
SMILES,Vaccinia pol inh
CN1CCN(c2ccc(NC(=O)c3cccc4c3OC(C)(C)C4)cc2)CC1,95
CN1CCN(c2cc(-c3ccccc3)nc3ccccc23)CC1,79*
CCOC(=O)c1cnc2c(Cl)c(Cl)ccc2c1NCCOC(=O)C(C)C,100
CCn1c(=O)c2cc(C(=O)N(C)Cc3ccco3)sc2c2ccccc21,103
Cc1ccc(-c2nc3ccc(Cl)cc3n2OCC(N)=O)cc1,91
Nc1ccc2nc(CCC(=O)O)[nH]c2c1,101
c1coc(-c2cn3ccc4ccccc4c3n2)c1,84*
CC(C)NC(=O)c1cc2c(s1)-c1ccccc1SC2,94
CC1(C)NC(=O)N(CC(O)Cn2c3ccccc3c3ccccc32)C1=O (configuration not stated),100
COc1ccc2cc3cc(C(=O)NC4CCCC(C)C4C)oc3nc2c1 (configuration not stated),101
Cc1cc(S(=O)(=O)N2CCCC2c2ccc(F)cc2)cc(C)c1F (configuration not stated),104
O=C1NC(=Nc2cccc(C(=O)O)c2)S/C1=C/c1ccc(-c2ccc(C(=O)O)cc2)o1,29*
CC1CC(C)CN(CC(O)Cn2c3ccccc3c3ccccc32)C1 (configuration not stated),92
CCCN=c1cc(-c2ccccc2)oc2ccc(C)cc12,42*
Oc1c(Cl)cc(Cl)cc1C(O)(C(F)(F)F)C(F)(F)F,84*
NS(=O)(=O)c1ccc2nc(NC(=O)c3ccc4c(c3)CCCC4)sc2c1,98
CCCS(=O)(=O)c1c(S(=O)(=O)CCC)c2c(N)cccn2c1C(=O)c1ccc(C)cc1,100
O=C(NCCN1CCCCCC1)c1ccc2c(c1)ncn2C1CCCCC1,97
CCc1ccc(NC(=O)Cn2c(=O)oc3ccccc32)cc1,96
Cn1ccnc1C(=O)c1cc(-c2ccco2)nc2ccccc12,84
c1cc[n+](C[n+]2ccccc2)cc1,103
CN(C)CCCNc1nnc(Cc2ccccc2)c2ccccc12,103
COc1ccc(CCNC(=O)c2ccc(Sc3ccc(C)cc3)c(NC(C)=O)c2)cc1OC,95
O=C(NCc1cccc(C(F)(F)F)c1)c1cccs1,84
C[n+]1ccc(/C=C/c2ccccc2O)c2ccccc21,100
SMILES,Vaccinia pol inh
COC(=O)c1ccc(NN)cc1,81*
Cn1c(=O)oc2cc(S(=O)(=O)NCCCN3CCN(c4cccc(Cl)c4)CC3)ccc21,102
Cc1c(C)n(CC(O)CNC2CCCC2)c2ccccc12 (configuration not stated),97
CC1CCN(C(=O)c2cc3c(s2)-c2ccc(Cl)cc2SC3)CC1,96
CCN(CC)C(=O)c1cc(-c2ccco2)nc2ccccc12,87
COc1ccc2c(c1)c(C#N)c1n2CCN=C1N(C)C,105
CCC(CO)NCC(O)Cn1c2ccccc2c2ccccc21 (configuration not stated),80*
COc1ccccc1/C=C1\SC(=S)N(c2ccccc2)C1=O,100
O=C(CSC1=NCCS1)C12CC3CC(CC(C3)C1)C2,103
CC(=O)n1c2ccccc2c2ccccc21,67*
Cc1ccc(CCNC(=O)Cc2noc3ccccc23)cc1,97
O/N=C/c1cccs1,124
CCOC(=O)N1CCN(S(=O)(=O)c2ccccc2)CC1,100
Nc1c(C(=O)NCCC2=CCCCC2)nnn1-c1cccc(C(F)(F)F)c1,100
COc1ccc(-c2noc(-c3ccc(Cl)c(Cl)c3)n2)cc1,100
NC(=O)COC(=O)/C=C/c1cccs1,109
CCOC(=O)c1oc2ccccc2c1CO,77*
O=C(CCCSc1nc2ccc(Cl)cc2s1)c1ccc(F)cc1,100
CCS(=O)(=O)N1CCN=C1SCc1ccc(C)cc1,101
S=c1nc(SCCOc2ccccc2)[nH]c2ccccc12,100
CC(CCc1ccccc1)NC(=O)Cc1noc2ccccc12 (configuration not stated),93
Cc1cc(C)c(S(=O)(=O)n2ccnc2)c(C)c1,91
O=C1NC(=S)S/C1=C\C=C\c1ccccc1,86*
FC(F)(F)c1cc(C(F)(F)F)c2ccc3nnnn3c2n1,106
CN(Cc1ccccc1)S(C)(=O)=O,100
SMILES,Vaccinia pol inh
CCC[N+]1(C)CCC2C(C1)c1ccccc1N2Cc1ccccc1 (configuration not stated),100
N#Cc1cccc(NC(=O)CCCC(=O)Nc2cccc(C#N)c2)c1,101
O=C(COC(=O)c1ccccc1F)NC(c1ccccc1)c1ccccc1,104
O=C1CCCC2=C1C(c1ccccc1Cl)N=C(Nc1nc3ccccc3s1)N2 (configuration not stated),107
NNC(=O)c1cccc(COc2ccc(C3SCCS3)cc2)c1,98
O=C(O)C1Nc2ccccc2C2C=CCC12 (configuration not stated),9.8*
O=C(c1cnoc1)c1cc(Cl)cc(Cl)c1O,94
O=C(COC(=O)c1c(F)cccc1Cl)c1ccccc1F,101
Cc1ccc2cc3cc(C(=O)NCCCN4CCCCCC4)sc3nc2c1,66*
O=C(Nc1nccc2ccccc12)c1cccs1,87
Cc1ccc(-c2onc3ccc(Cl)cc23)cc1,100
COc1ccc(-n2ncc3c(N(Cc4ccccc4)Cc4ccccc4)ncnc32)cc1,100
CCOc1ccc2nc(NN)sc2c1,22*
NC(N)=Nc1nc(-c2ccccc2)c2ccccc2n1,51*
O=C(CCCCl)N1CCOCC1,91
O=C(NC1CC1)C1C2C=CC3(CN(Cc4ccccc4Cl)C(=O)C13)O2 (configuration not stated),97
C[n+]1ccc(/C=C\c2ccco2)c2ccccc21,91
CN1C(=O)C(C)(C)c2cc(S(=O)(=O)N(C)CC(=O)NCc3ccccc3)ccc21,107
O=C(OCC(=O)N1CCC(Cc2ccccc2)CC1)c1n[nH]c2ccccc12,107
CCCCN1CCc2c1nc1ccc(Br)cc1c2N,87*
Nc1cc(C(=O)OCCOc2ccc(Br)cc2)ccc1Cl,101
c1ccc(CCn2c(CSc3nc4ccccc4o3)nc3ccccc32)cc1,99
O=C(Cc1csc(Nc2ccc(Cl)cc2)n1)NCc1ccccc1,100
O=C(NCc1ccc(Cl)cc1)c1cc2c(s1)CSC2,105
Cc1nc(NC2=NCN(Cc3ccccc3)CN2)nc2ccccc12,73*
SMILES,Vaccinia pol inh
OC(COCc1ccccc1)Cn1c2ccccc2c2ccccc21 (configuration not stated),94
CCc1ccc(Nc2c3c(nc4ccccc24)CCC3)cc1,86
N#Cc1c(Cl)nc(-c2ccccc2)nc1-c1ccccc1,109
O=C(CCCC(=O)c1ccccc1)Nc1ncn[nH]1,73*
Cn1nnnc1SCC1=C(C(=O)O)N2C(=O)C(NC(=O)C(OC=O)c3ccccc3)C2SC1 (configuration not stated),99
COc1ccc(-c2nc(-c3ccc(C)cc3C)cs2)cc1,90
c1ccc(CN2CN=C(Nc3nc4ccccc4o3)NC2)cc1,103
Cc1c(C(=O)NCc2cccc(Cl)c2)oc2ccc3c(c12)C(=O)CC(C)(C)O3,102
COc1ccc(/C=C/C(=O)OCC(=O)Nc2cccc(C(F)(F)F)c2)cc1,97
O=C(Nc1ncn[nH]1)c1ccccc1O,94
